Experiments:
[1] = biological target: 5'-AMP-activated protein kinase catalytic subunit alpha-2 (Homo sapiens) (UniProt P54646); settings: at 1 µM
[2] = biological target: T1, NUAK family SNF1-like kinase 1 (Homo sapiens) (UniProt O60285); settings: at 0.1 µM
T1 sequence (whole entry): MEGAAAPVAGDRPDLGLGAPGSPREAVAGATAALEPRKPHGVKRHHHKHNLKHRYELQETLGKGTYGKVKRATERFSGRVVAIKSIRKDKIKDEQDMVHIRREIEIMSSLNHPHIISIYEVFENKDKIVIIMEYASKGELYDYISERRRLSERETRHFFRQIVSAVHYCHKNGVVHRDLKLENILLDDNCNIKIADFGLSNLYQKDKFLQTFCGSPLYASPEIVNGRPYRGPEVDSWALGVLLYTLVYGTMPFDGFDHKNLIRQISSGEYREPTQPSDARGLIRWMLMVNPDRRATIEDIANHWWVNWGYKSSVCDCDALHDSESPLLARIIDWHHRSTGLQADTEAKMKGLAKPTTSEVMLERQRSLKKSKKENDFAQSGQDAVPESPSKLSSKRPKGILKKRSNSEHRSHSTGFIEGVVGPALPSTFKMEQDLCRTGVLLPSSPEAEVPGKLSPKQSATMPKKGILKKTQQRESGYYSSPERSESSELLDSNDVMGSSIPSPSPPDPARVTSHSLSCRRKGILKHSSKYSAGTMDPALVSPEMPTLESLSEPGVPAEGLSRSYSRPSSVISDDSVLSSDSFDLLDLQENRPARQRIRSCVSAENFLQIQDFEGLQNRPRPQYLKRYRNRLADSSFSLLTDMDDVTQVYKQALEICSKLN

[3] = biological target: T1, NUAK family SNF1-like kinase 1 (Homo sapiens); settings: at 1 µM
[4] = biological target: T2, Serine/threonine-protein kinase BRSK1 (Homo sapiens) (UniProt Q8TDC3); settings: at 0.1 µM
T2 sequence (whole entry): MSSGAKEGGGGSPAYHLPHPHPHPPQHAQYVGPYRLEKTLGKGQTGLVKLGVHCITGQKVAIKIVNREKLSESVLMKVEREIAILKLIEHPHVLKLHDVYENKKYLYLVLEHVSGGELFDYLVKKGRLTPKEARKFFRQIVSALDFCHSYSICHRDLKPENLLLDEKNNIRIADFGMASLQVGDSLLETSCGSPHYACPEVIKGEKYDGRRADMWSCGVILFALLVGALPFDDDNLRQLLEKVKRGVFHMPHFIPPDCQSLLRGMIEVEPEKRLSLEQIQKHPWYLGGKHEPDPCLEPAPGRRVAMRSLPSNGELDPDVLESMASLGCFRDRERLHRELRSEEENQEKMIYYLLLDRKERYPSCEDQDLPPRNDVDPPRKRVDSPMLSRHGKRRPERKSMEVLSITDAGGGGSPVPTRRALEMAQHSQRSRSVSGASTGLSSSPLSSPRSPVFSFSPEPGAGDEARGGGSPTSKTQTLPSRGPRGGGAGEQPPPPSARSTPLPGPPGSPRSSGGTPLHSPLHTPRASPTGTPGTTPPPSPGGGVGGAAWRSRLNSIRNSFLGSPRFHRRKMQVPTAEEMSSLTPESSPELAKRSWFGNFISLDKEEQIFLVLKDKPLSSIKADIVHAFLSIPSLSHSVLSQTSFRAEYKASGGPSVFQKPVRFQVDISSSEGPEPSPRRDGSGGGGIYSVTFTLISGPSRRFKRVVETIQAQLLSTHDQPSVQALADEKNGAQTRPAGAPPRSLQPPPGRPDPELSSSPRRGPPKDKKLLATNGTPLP

[5] = biological target: T2, Serine/threonine-protein kinase BRSK1 (Homo sapiens); settings: at 1 µM
[6] = biological target: T3, Serine/threonine-protein kinase BRSK2 (Homo sapiens) (UniProt Q8IWQ3); settings: at 0.1 µM
T3 sequence (whole entry): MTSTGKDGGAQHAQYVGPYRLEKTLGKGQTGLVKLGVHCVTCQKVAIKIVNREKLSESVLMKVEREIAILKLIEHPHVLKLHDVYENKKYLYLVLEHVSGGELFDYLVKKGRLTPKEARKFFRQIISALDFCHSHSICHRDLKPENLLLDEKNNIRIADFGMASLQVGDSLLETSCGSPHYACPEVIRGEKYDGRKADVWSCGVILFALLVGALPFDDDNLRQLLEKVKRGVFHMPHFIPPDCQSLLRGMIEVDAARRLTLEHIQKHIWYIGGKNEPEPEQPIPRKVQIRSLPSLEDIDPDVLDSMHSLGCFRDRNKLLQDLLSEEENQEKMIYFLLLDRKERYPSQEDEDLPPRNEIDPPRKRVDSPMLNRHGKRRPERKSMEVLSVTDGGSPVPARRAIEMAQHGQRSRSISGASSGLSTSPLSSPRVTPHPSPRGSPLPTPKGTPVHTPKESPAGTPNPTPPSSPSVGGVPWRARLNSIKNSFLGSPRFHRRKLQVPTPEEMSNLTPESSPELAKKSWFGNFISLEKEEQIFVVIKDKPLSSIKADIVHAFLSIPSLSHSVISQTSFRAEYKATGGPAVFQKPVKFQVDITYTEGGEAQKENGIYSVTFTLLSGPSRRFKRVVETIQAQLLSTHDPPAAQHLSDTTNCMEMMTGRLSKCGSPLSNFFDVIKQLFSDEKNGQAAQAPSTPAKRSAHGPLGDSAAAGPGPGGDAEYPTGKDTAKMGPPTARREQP

[7] = biological target: T3, Serine/threonine-protein kinase BRSK2 (Homo sapiens); settings: at 1 µM
[8] = biological target: Calcium/calmodulin-dependent protein kinase type 1D (Homo sapiens) (UniProt Q8IU85); settings: at 0.1 µM
[9] = biological target: Calcium/calmodulin-dependent protein kinase type 1D (Homo sapiens) (UniProt Q8IU85); settings: at 1 µM
[10] = biological target: Calcium/calmodulin-dependent protein kinase type II subunit alpha (Homo sapiens) (UniProt Q9UQM7); settings: at 0.1 µM
[11] = biological target: Calcium/calmodulin-dependent protein kinase type II subunit alpha (Homo sapiens) (UniProt Q9UQM7); settings: at 1 µM
[12] = biological target: Calcium/calmodulin-dependent protein kinase type II subunit delta (Homo sapiens) (UniProt Q13557); settings: at 0.1 µM
[13] = biological target: Calcium/calmodulin-dependent protein kinase type II subunit delta (Homo sapiens) (UniProt Q13557); settings: at 1 µM
[14] = biological target: T4, Calcium/calmodulin-dependent protein kinase type IV (Homo sapiens) (UniProt Q16566); settings: at 0.1 µM
T4 sequence (whole entry): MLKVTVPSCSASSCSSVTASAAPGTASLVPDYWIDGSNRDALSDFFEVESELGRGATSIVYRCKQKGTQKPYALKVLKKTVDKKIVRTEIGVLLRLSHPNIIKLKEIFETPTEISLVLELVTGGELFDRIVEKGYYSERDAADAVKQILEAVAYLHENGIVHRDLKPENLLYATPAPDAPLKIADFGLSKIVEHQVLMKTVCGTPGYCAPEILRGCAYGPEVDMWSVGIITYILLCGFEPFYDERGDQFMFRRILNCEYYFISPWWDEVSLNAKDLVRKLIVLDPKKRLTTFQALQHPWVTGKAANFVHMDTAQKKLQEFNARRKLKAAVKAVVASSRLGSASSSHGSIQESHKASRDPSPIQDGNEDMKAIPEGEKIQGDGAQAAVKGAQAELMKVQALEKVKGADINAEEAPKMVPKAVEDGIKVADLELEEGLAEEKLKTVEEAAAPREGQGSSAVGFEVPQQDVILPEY

[15] = biological target: T4, Calcium/calmodulin-dependent protein kinase type IV (Homo sapiens); settings: at 1 µM
[16] = biological target: T5, Serine/threonine-protein kinase Chk1 (Homo sapiens) (UniProt O14757); settings: at 0.1 µM
T5 sequence (whole entry): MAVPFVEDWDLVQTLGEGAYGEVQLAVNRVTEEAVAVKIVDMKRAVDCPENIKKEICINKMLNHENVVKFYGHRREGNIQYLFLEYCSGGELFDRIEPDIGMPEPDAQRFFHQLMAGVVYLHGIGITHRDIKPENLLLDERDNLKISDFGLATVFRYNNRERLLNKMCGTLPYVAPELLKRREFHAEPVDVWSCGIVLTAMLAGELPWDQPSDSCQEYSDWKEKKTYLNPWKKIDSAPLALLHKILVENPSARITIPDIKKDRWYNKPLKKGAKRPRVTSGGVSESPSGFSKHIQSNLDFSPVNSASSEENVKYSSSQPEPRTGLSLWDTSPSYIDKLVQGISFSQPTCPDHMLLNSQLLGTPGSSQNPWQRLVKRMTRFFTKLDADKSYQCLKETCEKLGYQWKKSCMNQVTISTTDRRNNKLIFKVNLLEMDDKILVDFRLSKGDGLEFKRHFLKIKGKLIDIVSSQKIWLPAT

[17] = biological target: T5, Serine/threonine-protein kinase Chk1 (Homo sapiens); settings: at 1 µM
[18] = biological target: Serine/threonine-protein kinase Chk2 (Homo sapiens) (UniProt O96017); settings: at 0.1 µM
[19] = biological target: Serine/threonine-protein kinase Chk2 (Homo sapiens) (UniProt O96017); settings: at 1 µM
[20] = biological target: Death-associated protein kinase 1 (Homo sapiens) (UniProt P53355); settings: at 0.1 µM;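 further: reported figure is the mean inhibition of DAPK1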
Death-associated protein kinase 1 (Homo sapiens), sequence (P53355 whole entry, looked up): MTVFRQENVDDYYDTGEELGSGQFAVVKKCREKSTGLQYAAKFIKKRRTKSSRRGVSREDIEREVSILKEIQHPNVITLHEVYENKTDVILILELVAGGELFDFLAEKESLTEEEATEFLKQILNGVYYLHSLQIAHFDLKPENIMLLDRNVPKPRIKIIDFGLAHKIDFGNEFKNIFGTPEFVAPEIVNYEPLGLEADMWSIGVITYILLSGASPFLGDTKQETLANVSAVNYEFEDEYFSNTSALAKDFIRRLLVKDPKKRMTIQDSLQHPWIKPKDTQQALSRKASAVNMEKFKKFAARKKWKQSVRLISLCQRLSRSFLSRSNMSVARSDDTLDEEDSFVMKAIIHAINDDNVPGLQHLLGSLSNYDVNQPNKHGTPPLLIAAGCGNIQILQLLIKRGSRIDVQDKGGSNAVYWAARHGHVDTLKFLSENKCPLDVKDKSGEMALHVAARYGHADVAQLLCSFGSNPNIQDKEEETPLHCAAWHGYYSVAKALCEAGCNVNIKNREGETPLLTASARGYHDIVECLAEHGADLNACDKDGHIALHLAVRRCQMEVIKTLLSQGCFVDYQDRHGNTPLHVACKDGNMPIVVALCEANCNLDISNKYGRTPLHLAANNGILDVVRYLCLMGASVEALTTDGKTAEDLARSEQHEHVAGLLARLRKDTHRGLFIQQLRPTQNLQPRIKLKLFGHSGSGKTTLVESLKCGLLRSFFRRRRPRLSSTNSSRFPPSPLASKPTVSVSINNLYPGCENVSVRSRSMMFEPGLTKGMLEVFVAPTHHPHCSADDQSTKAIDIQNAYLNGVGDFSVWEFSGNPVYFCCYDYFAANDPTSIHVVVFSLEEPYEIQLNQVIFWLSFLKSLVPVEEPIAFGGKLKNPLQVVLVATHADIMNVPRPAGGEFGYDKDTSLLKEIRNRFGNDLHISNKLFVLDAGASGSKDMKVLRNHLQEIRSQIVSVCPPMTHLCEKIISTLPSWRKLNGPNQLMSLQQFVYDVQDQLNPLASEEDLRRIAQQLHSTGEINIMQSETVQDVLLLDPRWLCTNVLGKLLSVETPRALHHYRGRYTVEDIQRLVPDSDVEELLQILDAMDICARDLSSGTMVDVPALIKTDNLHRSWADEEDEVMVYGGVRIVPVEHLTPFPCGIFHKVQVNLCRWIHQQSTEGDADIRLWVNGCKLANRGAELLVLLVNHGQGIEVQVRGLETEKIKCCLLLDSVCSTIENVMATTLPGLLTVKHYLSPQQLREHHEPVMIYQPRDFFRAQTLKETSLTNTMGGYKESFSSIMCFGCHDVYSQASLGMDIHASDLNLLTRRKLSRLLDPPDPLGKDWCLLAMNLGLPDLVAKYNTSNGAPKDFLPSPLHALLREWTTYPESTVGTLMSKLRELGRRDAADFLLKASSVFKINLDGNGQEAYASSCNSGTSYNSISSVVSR

Serine/threonine-protein kinase Chk2 (Homo sapiens), sequence (O96017 whole entry): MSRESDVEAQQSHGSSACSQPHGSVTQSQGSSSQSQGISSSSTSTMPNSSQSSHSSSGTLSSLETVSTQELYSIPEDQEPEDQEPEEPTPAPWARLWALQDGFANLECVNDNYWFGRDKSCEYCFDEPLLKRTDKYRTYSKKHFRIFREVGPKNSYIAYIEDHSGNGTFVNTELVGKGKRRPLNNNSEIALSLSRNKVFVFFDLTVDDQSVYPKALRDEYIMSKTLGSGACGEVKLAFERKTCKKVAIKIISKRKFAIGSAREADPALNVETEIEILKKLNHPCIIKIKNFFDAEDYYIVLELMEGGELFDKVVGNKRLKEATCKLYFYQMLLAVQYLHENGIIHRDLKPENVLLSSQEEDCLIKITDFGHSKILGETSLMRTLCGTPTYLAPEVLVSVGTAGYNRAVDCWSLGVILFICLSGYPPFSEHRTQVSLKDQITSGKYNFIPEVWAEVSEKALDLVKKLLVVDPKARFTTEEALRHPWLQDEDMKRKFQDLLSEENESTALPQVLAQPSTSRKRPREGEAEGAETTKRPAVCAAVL
5'-AMP-activated protein kinase catalytic subunit alpha-2 (Homo sapiens), sequence (P54646 whole entry, looked up): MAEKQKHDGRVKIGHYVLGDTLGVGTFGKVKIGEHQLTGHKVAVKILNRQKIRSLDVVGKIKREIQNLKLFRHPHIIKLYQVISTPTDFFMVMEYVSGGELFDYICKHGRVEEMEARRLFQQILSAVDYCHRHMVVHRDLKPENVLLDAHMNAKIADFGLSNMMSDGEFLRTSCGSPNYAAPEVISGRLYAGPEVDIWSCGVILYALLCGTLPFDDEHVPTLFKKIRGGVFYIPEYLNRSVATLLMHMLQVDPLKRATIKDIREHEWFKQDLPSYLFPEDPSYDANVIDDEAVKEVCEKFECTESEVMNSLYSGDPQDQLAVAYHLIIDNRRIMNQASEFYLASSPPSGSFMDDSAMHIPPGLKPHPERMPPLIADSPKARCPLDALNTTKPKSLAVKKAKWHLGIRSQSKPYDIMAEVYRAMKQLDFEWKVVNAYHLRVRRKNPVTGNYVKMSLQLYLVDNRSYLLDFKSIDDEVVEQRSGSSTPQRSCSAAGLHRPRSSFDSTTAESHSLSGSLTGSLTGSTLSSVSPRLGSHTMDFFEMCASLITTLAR
Calcium/calmodulin-dependent protein kinase type II subunit delta (Homo sapiens), sequence (Q13557 whole entry): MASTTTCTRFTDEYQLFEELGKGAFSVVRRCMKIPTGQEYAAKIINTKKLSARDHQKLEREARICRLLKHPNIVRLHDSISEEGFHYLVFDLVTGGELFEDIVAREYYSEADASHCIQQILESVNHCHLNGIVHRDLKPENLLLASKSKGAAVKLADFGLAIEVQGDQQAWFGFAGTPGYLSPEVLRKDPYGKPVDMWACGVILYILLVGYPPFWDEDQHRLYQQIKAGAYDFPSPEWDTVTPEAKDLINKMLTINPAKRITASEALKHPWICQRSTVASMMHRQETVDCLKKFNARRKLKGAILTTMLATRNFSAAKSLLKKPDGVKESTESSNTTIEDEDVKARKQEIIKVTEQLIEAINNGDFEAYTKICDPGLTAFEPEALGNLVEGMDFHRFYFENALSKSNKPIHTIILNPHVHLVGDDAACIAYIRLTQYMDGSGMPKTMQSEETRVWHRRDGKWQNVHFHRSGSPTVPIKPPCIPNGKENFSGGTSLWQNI
Calcium/calmodulin-dependent protein kinase type II subunit alpha (Homo sapiens), sequence (Q9UQM7 whole entry): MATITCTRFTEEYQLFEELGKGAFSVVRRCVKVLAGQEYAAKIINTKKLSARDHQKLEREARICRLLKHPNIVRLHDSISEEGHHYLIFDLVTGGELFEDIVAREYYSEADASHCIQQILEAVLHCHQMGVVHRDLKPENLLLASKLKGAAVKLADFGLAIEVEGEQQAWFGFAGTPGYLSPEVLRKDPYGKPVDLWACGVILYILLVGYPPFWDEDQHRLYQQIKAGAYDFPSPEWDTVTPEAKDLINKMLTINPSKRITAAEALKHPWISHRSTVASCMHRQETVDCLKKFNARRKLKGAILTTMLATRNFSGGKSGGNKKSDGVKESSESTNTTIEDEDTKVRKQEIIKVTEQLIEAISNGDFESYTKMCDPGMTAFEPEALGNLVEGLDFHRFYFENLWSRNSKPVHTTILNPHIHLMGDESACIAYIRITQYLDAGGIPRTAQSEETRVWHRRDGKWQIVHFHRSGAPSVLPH
Calcium/calmodulin-dependent protein kinase type 1D (Homo sapiens), sequence (Q8IU85 whole entry, looked up): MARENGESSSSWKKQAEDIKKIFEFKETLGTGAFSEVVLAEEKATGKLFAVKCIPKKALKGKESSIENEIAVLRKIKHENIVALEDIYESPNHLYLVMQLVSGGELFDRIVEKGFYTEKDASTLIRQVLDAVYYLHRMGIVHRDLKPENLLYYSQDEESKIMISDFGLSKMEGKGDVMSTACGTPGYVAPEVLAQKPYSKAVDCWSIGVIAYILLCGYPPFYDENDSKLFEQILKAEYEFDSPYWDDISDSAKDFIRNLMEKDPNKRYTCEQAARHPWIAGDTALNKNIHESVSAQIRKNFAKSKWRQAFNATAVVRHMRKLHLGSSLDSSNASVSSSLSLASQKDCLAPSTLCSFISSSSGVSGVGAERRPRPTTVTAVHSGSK

| SMILES | inhibition [1] [%] | inhibition [2] [%] | inhibition [3] [%] | inhibition [4] [%] | inhibition [5] [%] | inhibition [6] [%] | inhibition [7] [%] | inhibition [8] [%] | inhibition [9] [%] | inhibition [10] [%] | inhibition [11] [%] | inhibition [12] [%] | inhibition [13] [%] | inhibition [14] [%] | inhibition [15] [%] | inhibition [16] [%] | inhibition [17] [%] | inhibition [18] [%] | inhibition [19] [%] | inhibition [20] [%] |
| --- | --- | --- | --- | --- | --- | --- | --- | --- | --- | --- | --- | --- | --- | --- | --- | --- | --- | --- | --- | --- |
| COc1cccc(-n2ncc3c(N/N=C/c4ccc(C)cc4)ncnc32)c1 | 6 | 6.88 | 16.2 | 6.04 | 9.05 | 5.73 | 12.7 | 0.52 | 3.47 | 3.6 | 5.56 | 4.56 | 12.5 | 1.46 | 4.68 | -5.6 | -5.11 | -1.83 | 2.47 | -3.26 |
| OCc1ccc(-c2nc(-c3ccccn3)c(-c3ccc4c(c3)OCO4)[nH]2)cc1 | 4.26 | 3.72 | 5.56 | 2.53 | 1.5 | 2 | 0.59 | 0.54 | 0.26 | 4.98 | 5.43 | 4.96 | 4.65 | 0.02 | -0.32 | 3.36 | 3.17 | 3.25 | 4.36 | 4.31 |
| O=C1Nc2ccccc2/C1=C/Nc1ccc2[nH]c(=O)[nH]c2c1 | 12.8 | 12.6 | 46 | 1.38 | 15.7 | 5.21 | 25.8 | -1.27 | 1.07 | 3.83 | 6.6 | 4.2 | 14.1 | -1.23 | -1.4 | 0.84 | 15.7 | 5.95 | 23.3 | 1.92 |

Reference: ChEMBL document CHEMBL1961873, “Compounds: GSK PKIS; Assays: Nanosyn kinase panel” (2012)
